In all, about 33,000 sequences were measured (“e-score”: median about -0.05, highest 2% from about 0.38 on). Only a selection was taken, and the highest values are over-represented in it overall.

This test has as its target T1, SIX1-Q177R homeodomain (human, UniProt Q15475 108-198, Q177R).
T1 sequence: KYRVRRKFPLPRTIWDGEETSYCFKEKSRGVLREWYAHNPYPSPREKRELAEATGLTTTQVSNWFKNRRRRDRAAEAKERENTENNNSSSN
Description: universal protein binding microarray; Universal all-10-mer PBM (8x60K, AMADID 030236), 300 nM GST-tagged protein, Alexa Fluor 488 anti-GST; buffer, salt, pH and temperature not stated (as in Berger); high values mean tight binding. The conditions noted are these: protein: ivt; tags: N-terminal GST; dsDNA, one strand shown. The procedure, abridged:
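Homeodomains carrying a GST tag were produced by in vitro transcription/translation, then quantified by anti-GST western blot against a recombinant GST standard curve. Duplicate applications at 300 nM final concentration were made to universal 'all 10-mer' protein binding microarrays in 8×60K format. The Universal PBM Analysis Suite was used to express binding as 8-mer E-scores.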
For AGGTGTAG, the binding signal is 0.473 ± 0.00747 E-score.

Regarding CACCGCAG, the binding signal came out at 0.241 ± 0.0286 E-score.

CCCGTGTC: the binding signal amounted to 0.458 ± 0.00911 E-score.

Take CCCCCGGA: the binding signal was found to be 0.263 ± 0.00617 E-score.

For the sequence GGTGTGAC, the binding signal was 0.435 ± 0.0199 E-score.

ACTCCGGG: the binding signal was found to be 0.2895 ± 0.00256 E-score.

On to GTGTCACA, for which the binding signal was determined as 0.462 ± 0.00507 E-score.

Regarding GTGGAGTA, the binding signal was 0.29 ± 0.0112 E-score.

In the case of GGGTGCCA, the binding signal stood at 0.2 ± 0.0639 E-score.

With ACACGAAC, the binding signal worked out at 0.3433 ± 0.00132 E-score.

In the case of GGTCCGTA, the binding signal worked out at 0.189 ± 0.0444 E-score.

For GGAGTACA, the binding signal came out at 0.246 ± 0.013 E-score.

On to ACGTAACA, for which the binding signal is 0.199 ± 0.0228 E-score.

Take TACTCCGA: the binding signal was determined as 0.211 ± 0.0155 E-score.

For the sequence ACCCAGTG, the binding signal was determined as 0.21 ± 0.0315 E-score.

Turning to AAGGATCC, the binding signal came to 0.178 ± 0.0155 E-score.

Consider CCCGATGA, for which the binding signal was found to be 0.16 ± 0.00231 E-score.

In the case of ATACCGGA, the binding signal turned out to be 0.178 ± 0.0104 E-score.

In the case of GTCGTGTA, the binding signal amounted to 0.438 ± 0.00933 E-score.

Turning to ACACTGAC, the binding signal was 0.381 ± 0.0072 E-score.

For the sequence GCGTGTAC, the binding signal came to 0.4393 ± 0.000926 E-score.

On to CTCGGATA, for which the binding signal came to 0.188 ± 0.0289 E-score.

Take ACACCTAG: the binding signal came out at 0.4448 ± 0.00199 E-score.

For GATACTGC, the binding signal came to 0.158 ± 0.0138 E-score.

As for ATGTTACA, the binding signal amounted to 0.177 ± 0.00778 E-score.

AACGGGGT: the binding signal was 0.205 ± 0.0313 E-score.

In the case of ACTATATC, the binding signal worked out at 0.178 ± 0.0197 E-score.

As for CACCCCGA, the binding signal turned out to be 0.346 ± 0.0278 E-score.

For the sequence AGACCCCC, the binding signal was 0.214 ± 0.0497 E-score.

Regarding ACCACAGT, the binding signal was 0.22 ± 0.00384 E-score.

As for GGGTGTCA, the binding signal was found to be 0.4915 ± 0.00277 E-score.

On to AAACACGA, for which the binding signal turned out to be 0.324 ± 0.0263 E-score.

On to AGGGGTGC, for which the binding signal was determined as 0.221 ± 0.0348 E-score.

Take GTCGACAC: the binding signal was 0.4143 ± 0.00159 E-score.

Consider AATAACAC, for which the binding signal is 0.426 ± 0.0299 E-score.

As to GTGAAATA, the binding signal came out at 0.172 ± 0.00835 E-score.

TGTGTCAA: the binding signal came to 0.303 ± 0.0203 E-score.

As for GATACCGC, the binding signal was determined as 0.293 ± 0.00845 E-score.

Regarding AGGCACCA, the binding signal turned out to be 0.178 ± 0.0251 E-score.

For ATATGGTG, the binding signal was found to be 0.245 ± 0.0104 E-score.

CGCGTACA: the binding signal came out at 0.2538 ± 0.00208 E-score.

In the case of CAGCACCG, the binding signal is 0.242 ± 0.0129 E-score.

On to GGGTGCAA, for which the binding signal stood at 0.261 ± 0.0357 E-score.

As to GATGACAC, the binding signal was 0.4656 ± 0.00203 E-score.

As to GGCGAGAC, the binding signal was 0.168 ± 0.0212 E-score.

As to CGGATAAC, the binding signal came out at 0.213 ± 0.00738 E-score.

Turning to TGAACACA, the binding signal was found to be 0.173 ± 0.0727 E-score.

As to CCACCCGA, the binding signal is 0.206 ± 0.00492 E-score.

On to AAACACTA, for which the binding signal is 0.298 ± 0.0405 E-score.

Turning to ACTACACC, the binding signal turned out to be 0.4877 ± 0.000997 E-score.

In the case of CGGGTACG, the binding signal stood at 0.182 ± 0.00752 E-score.

Regarding ATGGTGTG, the binding signal came out at 0.405 ± 0.0177 E-score.

With ATACACTA, the binding signal came out at 0.364 ± 0.0337 E-score.

For the sequence GCTCACAC, the binding signal is 0.276 ± 0.0114 E-score.

Turning to AGAGGTAT, the binding signal was 0.221 ± 0.0344 E-score.

With GTGACACA, the binding signal was 0.333 ± 0.0417 E-score.

As to AGGCGGTG, the binding signal is 0.2798 ± 0.00206 E-score.

In the case of CCCATGGA, the binding signal was 0.189 ± 0.033 E-score.

As to TACGGACA, the binding signal was determined as 0.168 ± 0.019 E-score.

On to ACACGTTG, for which the binding signal came out at 0.331 ± 0.0165 E-score.

Take CCCCAGGA: the binding signal was 0.173 ± 0.00623 E-score.

With CACGCCGA, the binding signal is 0.194 ± 0.0137 E-score.

As for ACACGAGT, the binding signal was found to be 0.4013 ± 0.00247 E-score.

AATCACAC: the binding signal was 0.348 ± 0.00368 E-score.

In the case of CGAGTACA, the binding signal was 0.28 ± 0.0111 E-score.

Consider CTGTGCAC, for which the binding signal worked out at 0.216 ± 0.0216 E-score.

As to ATTGATAC, the binding signal was found to be 0.196 ± 0.00402 E-score.

Regarding ACCGAACC, the binding signal is 0.197 ± 0.00959 E-score.

Regarding AGTTGCAC, the binding signal came out at 0.208 ± 0.0144 E-score.

With CCTCTTTA, the binding signal is 0.171 ± 0.0307 E-score.

For GACACGCC, the binding signal was determined as 0.4444 ± 0.00225 E-score.

Take ACCCCAAT: the binding signal came to 0.266 ± 0.0184 E-score.

With CCCCGGTA, the binding signal stood at 0.284 ± 0.00694 E-score.

In the case of ATTAGGTG, the binding signal stood at 0.296 ± 0.00518 E-score.

For AGTTTATC, the binding signal amounted to 0.208 ± 0.0174 E-score.

As to CCACACTA, the binding signal amounted to 0.206 ± 0.00246 E-score.

As to ACCACACT, the binding signal came to 0.2703 ± 0.00247 E-score.

CCTACACG: the binding signal came out at 0.398 ± 0.0115 E-score.

With TATCAACA, the binding signal was found to be 0.288 ± 0.0159 E-score.

As for AGGTATCC, the binding signal is 0.344 ± 0.00693 E-score.

As for GAGTGTAA, the binding signal was 0.42 ± 0.0292 E-score.

As to TGCACCCA, the binding signal came out at 0.153 ± 0.0378 E-score.

Consider TCGGTACA, for which the binding signal amounted to 0.219 ± 0.0249 E-score.

Turning to CACTAAAG, the binding signal is 0.185 ± 0.042 E-score.

With GGTGCACA, the binding signal amounted to 0.268 ± 0.0361 E-score.

For CACCCATG, the binding signal came out at 0.34 ± 0.0139 E-score.

GGCGACAC: the binding signal came to 0.44 ± 0.0183 E-score.

(Values after paper PMC10668032, “Altered binding affinity of SIX1-Q177R correlates with enhanced WNT5A and WNT pathway effector expression in Wilms tumor”.)
